Pf Dd2 inh – blocks in vitro growth of P. falciparum Dd2; P. falciparum Dd2 growth, SYBR Green, 72 h; Potency, µM (top dose mostly 28.9 µM), inactives show at the top dose activity, negative = inhibition, hits mostly inhibitors; 120,000 tested, 4.3% active; AID 1347417; active = well fitted inhibition curve with a large enough effect;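 note: plate controls were DMSO vehicle for no effect and reference drug for full effect; nearly all actives have a fitted effect of over 65% in size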
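Readout: SYBR Green fluorescence, 485 nm excitation, 535 nm emission, after ~16 h lysis at 37C. Before that, Dd2-infected red cells (2.5% hematocrit) grew 72 h with compound, 29 uM top final concentration.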
Starred values were filed as active, the others as inactive; i = inactive; [ ] = another dose, or the depositor's remark. Many of the other results were omitted from the sample, so hits are more common in it than they were. Potency is the fitted concentration of half-maximal effect.

SMILES | Pf Dd2 inh
COc1cccc(C(=O)N2CCC3(CC2)CC(O)CCO3)c1 (stereo not drawn) | -5.2%
O=C(Nc1ccc(F)cc1)c1cc2cccnn2n1 | i
COCC1CN(C(C)=O)CC12CCN(C(=O)CC1=CCCCC1)CC2 (stereo not drawn) | 6.4%
CCOC(=O)c1ccc(Nc2nc3nonc3nc2Nc2cccc(C)c2C)cc1 | 1.12µM*
COC[C@@H]1[C@H](C(=O)N2CCN(c3ccccc3OC)CC2)CCC(=O)N1C | -20.4%
CN(C)c1ccc(CN2CCc3nc(C4CC4)nc(-c4ccc(O)cc4)c3CC2)cc1 | -17.0%
Cc1c(CC(=O)NC2CCOCC2)c2c(n1Cc1ccc(F)cc1)CCCC2=O | -13.0%
CC1(c2ccccc2)N(Cc2cccnc2)C(=O)OC12CCN(C(=O)c1ccc(Oc3ccccc3)cc1)CC2 (stereo not drawn) | 6.31µM*
O=C(C1CCN(C(=O)N2CC3CC(C2)[C@H]2CCCC(=O)N2C3)CC1)N1CCN(c2ccccn2)CC1 (stereo partly drawn) | i
CCN1CCN(C2(C(=O)NCCc3ccccc3)Cc3ccccc3C2)CC1 | 5.01µM*
O=C(Nc1cccc(Cl)c1)c1cnc2c(c1)N([S+](=O)([O-])c1cccnc1)CCC2 | 11.2µM*
O=C(NC[C@H]1OC[C@@H](NC2CCCCC2)[C@@H]1O)c1ccncc1 | 2.7%[44.1 µM]
CCOC(=O)Cn1cc2c(c1-c1ccc(Cl)cc1)c(=O)n(C)c(=O)n2C | -6.9%
Cc1noc(-c2ccc(OC3CN(C(=O)c4ccoc4)C3)cc2)n1 | i[5.79 µM]
O=C1CCC2(CCN(C/C=C/c3ccccc3)CC2)CN1CCCn1ccnc1 | 10µM*
CC(=O)Nc1ccc(C(=O)N2CCC3(CC2)N=C(c2ccccc2)NO3)cc1 | 3.0%
COc1ccc(-c2ccc3nnc(CNC(=O)Cc4cccc(OC)c4)n3n2)cc1 | i
CCC1c2nccn2CCCN1C(=O)CCc1c(C)noc1C (stereo not drawn) | -22.5%
COCCN1C(=O)c2ccccc2C(C(=O)Nc2ccc(F)cc2)C12CCCCC2 (stereo not drawn) | -19.2%
CC1(C(=O)NCc2cccc(F)c2)COCc2cnc(Nc3ccccc3)nc21 (stereo not drawn) | i
CCN1c2cc(C(=O)N3CCN(c4ccccn4)CC3)ccc2C(=O)N2CCCCC21 (stereo not drawn) | i
O=C(c1ccc(Cl)cc1)N1CCC(N2Cc3cccn3C2=O)CC1 | 17.1%
COCCOc1ccc(C(=O)N[C@@H]2CN(C(=O)Nc3cccc(C(F)(F)F)c3)CCC[C@H]2O)cc1 | i
O=[S+]1([O-])NC2(CCN(Cc3ccc(OC(F)(F)F)cc3)C2)CNc2ccccc21 (stereo not drawn) | -1.1%
COc1ccc(O)c(CN2CCCC(Nc3ccc(F)cc3)C2)c1 (stereo not drawn) | 2.82µM*
SMILES | Pf Dd2 inh
O=C1c2cnc(-c3ccccc3)nc2OCCN1Cc1ccccc1 | i
CC1CCN(C(=O)CSc2n[nH]c(-c3ccc(F)cc3)n2)CC1 | -2.9%
CCNC(=O)N1CC(C(=O)N(C)C)C2(CCOCC2)C1 (stereo not drawn) | -6.8%
COCc1nncn1C1CCN(S(=O)(=O)c2ccc(OC)cc2)CC1 | -24.0%
CCc1cccc(NC(c2ccccc2)c2nnc(-c3ccccc3F)o2)c1 (stereo not drawn) | 11.2µM*
CC(C)CC(NC(=O)c1cccc(-n2cnnc2)c1)c1ncnn1C (stereo not drawn) | -16.2%
CC(=O)Nc1cccc(-c2ncc3c(n2)OCCN(Cc2ccc(F)cc2F)C3=O)c1 | 12.6µM*
CCCC1CN(C(=O)OC(C)(C)C)C(C)CN1 (stereo not drawn) | -26.7%[44.1 µM]
COc1ccc(-c2nc3cc(C)ccc3cc2CN2CCN(C)C(=O)C2)cc1OC | 7.94µM*
COc1ccc(NC(=O)C2=C(C)Nc3nc(SCc4ccc(Cl)cc4)nn3C2c2cccc(OC)c2OC)cc1 (stereo not drawn) | i
COc1ccc(S(=O)(=O)c2c(C(=O)c3ccc(C)c(C)c3)cnc3ccc(F)cc23)cc1 | -21.6%
COc1ccccc1CNC(=O)c1ccc2c(c1)N(Cc1cccc(C)c1)C(=O)c1ccccc1S2(=O)=O | -9.2%
O=C(Cc1ccccc1)NCc1nnc2n1C(C(=O)O)CC2 (stereo not drawn) | 11.4%
CC1(C)[C@H](Cc2cc(-c3ccc(F)cc3)on2)C[C@@H]1NC1CCC1 | 11.2µM*
O=C(COc1ccc(F)cc1)N1CCC2(CC1)CN(C1CCC1)CC2CO (stereo not drawn) | i
COc1ccc(-c2ccnc3nc(C4CC4)nn23)cc1 | -1.1%
CCOC(=O)c1cnc2c(ccc3ccccc32)c1Nc1ccccc1OC | 8.6%
CC(C)CNC(=O)Nc1cccc(-c2ccc(N3CCC(C)CC3)nn2)c1 | -16.1%
O=C(NCc1ccc2c(c1)OCO2)C1CN(c2ccc(Cl)cc2)C(=O)N1 (stereo not drawn) | 12.7%
CNS(=O)(=O)c1cc(-c2nnc(Nc3cc(C)ccc3C)c3ccccc23)ccc1C | 5.01µM*
CC(C)(C)c1ccc(C(=O)N(Cc2ccc(F)cc2)Cc2ccco2)cc1 | -13.9%
Cc1cc(-c2ccccc2)nc(CN2CC[C@@](O)(C3CCC3)[C@H](C)C2)n1 | 10µM*
CCC1(N2CCN(C(=O)c3ccc(N(C)C)cc3)CC2)CCN(C(=O)NC)C1 (stereo not drawn) | -17.5%
CC(C)C1CN(C(=O)CN2CCCCC2=O)CCCN1Cc1ccc(F)cc1 (stereo not drawn) | -9.6%
COc1ccc(OCC(=O)Nc2c(C(=O)N3CCN(c4ccccc4)CC3)oc3ccccc23)cc1 | 11.2µM*
SMILES | Pf Dd2 inh
CN1CCN([C@H]2CCN(Cc3cccs3)C[C@H]2CCC(=O)O)CC1 | 4.7%
Fc1ccc(NCc2ccccc2-c2nnc(-c3ccccc3Cl)o2)cc1 | 12.6µM*
COc1ccccc1NC(=O)c1sc2nc3c(cc2c1N)CCCCCC3 | i
O=C(COc1ccccc1)NC1CCc2n[nH]c(=O)n2CC1 (stereo not drawn) | i
O=C(NC1CC1)[C@@H]1C[C@H](Oc2cccnc2)CN1 | -0.9%
CO[C@H]1C(=O)N(C(C)C)[C@H]1C1CCN(C(=O)Nc2ccccc2F)CC1 | -16.1%
COc1cccc(CNC(=O)Cn2cc3c(n2)-c2c(oc(C(=O)N4CCCC4)c2C)CC3)c1 | -24.2%
COc1ccccc1N1CCN(c2ncccc2-c2nc(-c3ccc(Cl)cc3)no2)CC1 | 35.7%
COCCC(=O)N1CCCC1c1nc(C2CCOCC2)no1 (stereo not drawn) | 27.1%
O=C(Cn1nc2c(cc1=O)CCCCC2)Nc1nc(-c2ccccn2)cs1 | -16.5%
CCOc1ccc(Nc2c(S(=O)(=O)c3ccc(C)cc3)cnc3ccc(OC)cc23)cc1 | i
C[C@@]1(O)CCN(C(=O)c2ccc(-c3ccco3)cc2)C[C@@H]1O | -9.2%
CCCc1ccc(S(=O)(=O)N2C[C@@H](F)C[C@H]2C(=O)N2CCc3ccccc3C2)cc1 | -8.1%
COc1ccc(Br)cc1CNC(=O)c1ccc(-n2c(C)cc3c2CCC(C)C3)cc1 (stereo not drawn) | 12.6µM*
Cc1ccc2onc(CC(=O)Nc3cccc(C(F)(F)F)c3)c2c1 | 11.2µM*
C[S+](=O)([O-])N1CC2ON=C(C(=O)NCCc3ccc(Cl)cc3)C2C1 (stereo not drawn) | 6.2%
COc1ccccc1NC(=O)c1c(NC(=O)c2ccccc2Cl)sc2c1CCC2 | -14.4%
COCCOC1CN(C2CCN(C(=O)Nc3ccccc3F)CC2)C12CCCCC2 (stereo not drawn) | i
COCc1nc(C2CC(N)C2)cc(N2CCN(S(=O)(=O)N(C)C)CC2)n1 (stereo not drawn) | -7.2%
CCCN(CC1CCOC1)S(=O)(=O)c1ccccc1C (stereo not drawn) | 15.5%[5.79 µM]
CCOc1ccccc1NC(=O)N1CCCN(C(=O)C2CC2)C(c2ccccc2)CC(=O)NCC1 (stereo not drawn) | i
Cc1cc(C)n(Cc2cccc(C(=O)N3CCCC(c4ncc[nH]4)C3)c2)n1 (stereo not drawn) | 0.1%
CN1Cc2cccn2CC1CNC(=O)c1ccco1 (stereo not drawn) | -12.1%
O=C(c1ccccc1)n1nc(-c2ccccc2)nc1NCc1ccc(F)cc1 | 13.0%

High-throughput results deposited in PubChem BioAssay by National Center for Advancing Translational Sciences (NCATS).
